According to PubChem BioAssay AID1259421 (Broad Institute, 2018):
“And” between values parts separate entries of the source, which are not always exact repeats. Equal entries are not always repeated. About 610 (9.5%) of roughly 6,400 compounds were called active. No stated cut-off is given here; in the data, active means activity change below about -70%; inconclusive means no clear call, values can overlap the other calls; inactive means above that. Shown is part of a subset that was picked to be rich in actives. More than one record can exist for a structure, and the calls need not agree.

Assay: T. gondii ME49Luc in HeLa cells, luciferase assay, 72 h, no IFN-y (AID 1259421)
Conditions: stronger effect = lower value, concentration not given here

Row | Structure (SMILES) | activity change, negative = inhibition
1 | NC(=O)N/N=C/c1ccc([N+](=O)[O-])o1 | -68.6% (inactive) and -50.1% (inactive)
2 | CCN(CC)CC(=O)Oc1ccc(NC(C)=O)cc1 | 7.5% (inactive)
3 | C[C@@H]1CC2C3CCC4=CC(=O)C=C[C@]4(C)[C@@]3(F)[C@@H](O)C[C@]2(C)[C@@]1(O)C(=O)CO (some centres undefined) | -4.17% (inactive)
4 | CCOc1ccc(-n2c([C@@H](C)N(Cc3cccnc3)C(=O)Cc3ccc(OC(F)(F)F)cc3)nc3ncccc3c2=O)cc1 | -0.654% (inactive)
5 | C[C@H]1O[C@H](O[C@H]2[C@H](O)[C@@H](O)[C@@H](O[C@H]3[C@H](O)[C@@H](O)[C@H](O)O[C@@H]3CO)O[C@@H]2CO)[C@H](O)[C@@H](O)[C@@H]1N[C@H]1C=C(CO)[C@@H](O)[C@H](O)[C@H]1O | 8.26% (inactive)
6 | CCCCCCCCCCCCCCCC(=O)OC[C@H](COP(=O)(O)OCC[N+](C)(C)C)OC(=O)CCCCCCCCCCCCCCC | -5.4% (inactive)
7 | CCCC(O)C(CC)CO (centres undefined) | 5.56% (inactive)
8 | CC1OC(OCC2OC(Oc3c(-c4ccc(O)c(O)c4)oc4cc(O)cc(O)c4c3=O)C(O)C(O)C2O)C(O)C(O)C1O (centres undefined) | -9.9% (inactive)
9 | Cc1cn([C@@H]2C[C@@H](O)[C@H](CO)O2)c(=O)[nH]c1=O | -2.77% (inactive)
10 | CC[C@H](C)[C@H]1O[C@]2(CC[C@@H]1C)C[C@@H]1C[C@@H](C/C=C(\C)[C@@H](O[C@H]3C[C@H](OC)[C@@H](O[C@H]4C[C@H](OC)[C@@H](O)[C@H](C)O4)[C@H](C)O3)[C@@H](C)/C=C/C=C3\CO[C@@H]4[C@H](O)C(C)=C[C@@H](C(=O)O1)[C@]34O)O2 | -65% (inactive) and -79.5% (active)
11 | CN1CCN(CCCN2c3ccccc3Sc3ccc(Cl)cc32)CC1 | 16.2% (inactive) and 18.1% (inactive)
12 | COc1ccc(-c2oc3ccccc3c(=O)c2O)cc1OC | 17.9% (inactive)
13 | O=C(/C=C/c1ccc(CN(CCO)CCc2c[nH]c3ccccc23)cc1)NO | -83.9% (active)
14 | CC(=O)O[C@]1(C(C)=O)CCC2C3C[C@H](C)C4=CC(=O)CC[C@]4(C)C3CC[C@@]21C (some centres undefined) | 15% (inactive)
15 | CCCCCCCC/C=C/CCCCCCCC(=O)NCCO | -10.5% (inactive)
16 | COc1ccc(NC(=O)c2cc(OCCCN(C)C)nn2Cc2ccccc2)cc1 | 3.25% (inactive) and 7.86% (inactive)
17 | CCOc1cc(C(=O)Nc2ccc(Cl)c(-c3nc4ccccc4[nH]3)c2)cc(OCC)c1OCC | -69.9% (inactive)
18 | Cc1ccc(C(=O)Nc2ccc(CN3CCN(C)CC3)c(C(F)(F)F)c2)cc1C#Cc1cnc2cccnn12 | -83% (active)
19 | Cc1ccccc1N=Nc1ccc(NC(=O)c2ccnn2C)c(C)c1 | -4.39% (inactive)
